Giardia FBPA inh-1: qHTS Assay for Inhibitors of Fructose-1,6-bisphosphate Aldolase from Giardia Lamblia | purified Giardia FBPA | hit rate 0.71% among 290,000 | A8B2U2 | Potency, µM (doses to about 59.6 µM), for the others: at the highest dose activity, negative = inhibition, usual class: inhibitors; also: potency is read from the fitted curve at half-maximal effect; % is scaled to controls: 0 for no effect and ±100 for the full control effect; nearly all actives have a fitted effect of over 55% in size
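40 nM FBPA preincubated 10 min at RT with compound (up to 57.5 uM final), then substrate plus GAPDH/TPI/NAD/arsenate coupling and diaphorase/resazurin added. Fluorescence read after 20 min at RT, 525/598 nm.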
LmPK inh: qHTS Assay for Inhibitors of Leishmania Mexicana Pyruvate Kinase (LmPK); hit rate 0.37% among 290,000; Potency, µM (top dose mostly 57.5 µM), inactives show at the top dose activity change, negative = inhibition, most hits filed as inhibitors; Q27686; AID 1721, 2009; purified LmPK, Kinase-Glo ATP luminescence, 1 h; also: potency is read from the fitted curve at half-maximal effect; % is scaled to controls: 0 for no effect and ±100 for the full control effect
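Screened at intermediate enzyme activity to detect both inhibitors and activators: LmPK at 0.1 nM, with a 0.5 nM enzyme column as activation reference. PEP 0.5 mM, ADP 0.1 mM; ATP detected by luminescence after 1 h.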
Shiga toxin inh: A qHTS for Small Molecule Inhibitors of Shiga Toxin | Vero cells, Shiga toxin protein synthesis inhibition reporter | inhibition, % at 38.7 µM | hit rate 9.2% among 290,000; in the data active = inhibition mostly above about 28%, no sharp cut-off; inactive = mostly below about 43%; also: 0% is about no effect
TbPYK inhibitor: qHTS of Trypanosoma Brucei Inhibitors; pyruvate kinase (Trypanosoma brucei), Q57TT1; TbPYK enzyme, Kinase-Glo Plus ATP luminescence, 45 min; Potency, µM (doses to about 76.8 µM), for the others: top-dose activity, negative = inhibition, actives largely listed as inhibitors; hit rate 0.12% among 410,000; AID 624173, 2012; also: potency is read from the fitted curve at half-maximal effect; % is scaled to controls: 0 for no effect and ±100 for the full control effect; nearly all actives have a fitted effect of over 50% in size
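Enzyme and substrate buffer are dispensed first and compound is pin-transferred. ADP at 130 uM final then starts the reaction, which runs 45 min at room temperature. Detection reagent is added for 10 min before luminescence is imaged.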
Cycloheximide cs: Cycloheximide Counterscreen for Small Molecule Inhibitors of Shiga Toxin | max response, % | hit rate 12% among 300,000 | cell reporter, cycloheximide protein synthesis inhibition counterscreen; in the data active = max response mostly above about 13%, no sharp cut-off; inactive = mostly below about 14%; also: read at 38.3 µM for the half of the compounds with a filed dose; 0% is about no effect
RE007 growth inh: qHTS Assay for Inhibitors of the HIV-1 protein Vpr. S. pombe RE007 Vpr strain, BacTiter-Glo ATP luminescence, 24 h. Potency, µM (top dose mostly 92.2 µM), for inactives: top-dose activity change, negative = less growth, usual class: inhibitors. hit rate 0.21% among 360,000. AID 651644, 2012; active = well fitted falling curve with a large enough effect; inconclusive = small, poorly fitted or top-dose-only effect; inactive = no such curve, though single readings can be large or run the other way; also: potency is read from the fitted curve at half-maximal effect; % is scaled to controls: 0 for no effect and ±100 for the full control effect; nearly all actives have a fitted effect of over 50% in size
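Fission yeast strain RE007, carrying one chromosomally integrated HIV-1 vpr copy, was seeded at OD 0.01 in PMG+AL medium with 23 nL pinned compound. After 24 h at 30 °C and 99% humidity, viability was read by BacTiter-Glo luminescence.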
Giardia growth: qHTS Assay for Inhibitors of Fructose-1,6-bisphosphate Aldolase from Giardia Lamblia: Giardia lamblia growth inhibition; AID 2785, 2010; hit rate 5% among 1,500; Potency, µM (top dose mostly 57.5 µM), for the others: at the highest dose activity change, negative = inhibition, hits mostly inhibitors; Giardia lamblia trophozoite growth inhibition; shares compounds with Giardia FBPA inh-1;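 also: potency is read from the fitted curve at half-maximal effect; trophozoites exposed to compound for 48 h at 37 °C; % is scaled to controls: 0 for no effect and ±100 for the full control effect; nearly all actives have a fitted effect of over 70% in size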
Mammalian tox: qHTS Assay for Inhibitors of Fructose-1,6-bisphosphate Aldolase from Giardia Lamblia: Mammalian cellular toxicity; shares compounds with Giardia FBPA inh-1; mammalian cell viability counter-screen, qHTS; Potency, µM (series often up to 57.5 µM), for inactives: top-dose viability change, negative = toxicity, most hits filed as inhibitors; hit rate 4% among 1,500; AID 2786, 2010;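 also: Chinese hamster ovary cells used as mammalian cytotoxicity surrogate; viability measured as cellular ATP by luminescence; potency is read from the fitted curve at half-maximal effect; compound exposure lasted 48 h before reading; % is scaled to controls: 0 for no effect and ±100 for the full control effect; nearly all actives have a fitted effect of over 60% in size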
Giardia FBPA inh-2: qHTS Assay for Inhibitors of Fructose-1,6-bisphosphate Aldolase from Giardia Lamblia: Primary screen confirmation; hit rate 5% among 1,500; purified Giardia aldolase enzyme activity, qHTS; shares compounds with Giardia FBPA inh-1; Potency, µM (highest dose often 57.5 µM), without a hit: at the top dose activity change, negative = inhibition, hits mostly inhibitors; also: potency is read from the fitted curve at half-maximal effect; % is scaled to controls: 0 for no effect and ±100 for the full control effect; nearly all actives have a fitted effect of over 45% in size
Rabbit FBPA inh: qHTS Assay for Inhibitors of Fructose-1,6-bisphosphate Aldolase from Giardia Lamblia: Rabbit FBPA Selectivity; Potency, µM (series often up to 57.5 µM), inactives show at the highest dose activity, negative = inhibition, hits mostly inhibitors; Rabbit muscle FBPA enzyme inhibition, selectivity counter-screen; hit rate 4% among 1,500; shares compounds with Giardia FBPA inh-1; also: potency is read from the fitted curve at half-maximal effect; % is scaled to controls: 0 for no effect and ±100 for the full control effect; nearly all actives have a fitted effect of over 60% in size
Target sequence (P00883 whole entry, looked up): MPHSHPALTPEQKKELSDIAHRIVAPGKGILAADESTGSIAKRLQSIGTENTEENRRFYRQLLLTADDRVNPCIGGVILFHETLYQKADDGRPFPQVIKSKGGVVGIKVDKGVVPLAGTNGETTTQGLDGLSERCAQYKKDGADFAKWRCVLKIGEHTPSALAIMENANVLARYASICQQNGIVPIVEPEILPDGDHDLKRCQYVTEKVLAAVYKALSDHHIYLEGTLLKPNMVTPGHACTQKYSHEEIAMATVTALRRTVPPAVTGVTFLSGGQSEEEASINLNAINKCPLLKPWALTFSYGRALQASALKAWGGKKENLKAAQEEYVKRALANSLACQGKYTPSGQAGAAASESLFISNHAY
GAPDH counter: qHTS Assay for Inhibitors of Fructose-1,6-bisphosphate Aldolase from Giardia Lamblia: Coupling assay counterscreen confirmation; hit rate 6% among 1,500; shares compounds with Giardia FBPA inh-1; AID 2795, 2010; GAPDH coupling enzyme counterscreen, biochemical, qHTS; Potency, µM (doses to about 57.5 µM), inactives show top-dose activity change, negative = inhibition, hits mostly inhibitors; also: potency is read from the fitted curve at half-maximal effect; % is scaled to controls: 0 for no effect and ±100 for the full control effect; nearly all actives have a fitted effect of over 55% in size
Starred values were filed as active, the others as inactive; ? = inconclusive; · = no result given; [ ] = dose if it differs, or a comment. Shown is part of a subset that was picked to be rich in hits. Unless noted, calls follow the shape of the dose curve; as a rule, active = well fitted curve in the direction sought with a large enough effect; inconclusive = small, poorly fitted or top-dose-only effect, or another doubt; inactive = no such curve, though single readings can be large; an effect the other way counts as inactive or inconclusive.

SMILES	Giardia FBPA inh-1	LmPK inh	Shiga toxin inh	TbPYK inhibitor	Cycloheximide cs	RE007 growth inh	Giardia growth	Mammalian tox	Giardia FBPA inh-2	Rabbit FBPA inh	GAPDH counter
CCOC(=O)[C@]1(C(NC(=O)OC)c2ccccc2)CCCC1=O (stereo not given in full)	-9%[12.9 µM]	·	·	·	·	·	·	·	·	·	·
COc1ccc(CN2CCN(CCCCOc3ccc(Cl)cc3)CC2)c(OC)c1OC	18µM*	4%	4	-12%	8	-17%	-21%	-6%	-3%	1%	9%
CC1CC(C)CN(C(=O)C(C)N(C)CC(=O)Nc2ccc(Cl)cc2)C1 (stereo not given)	20µM*	-1%	-14	42%	-7	-16%	-5%	-12%	-2%	5%	6%
O=C(Cc1ccccc1)Nc1sc2c(c1C(=O)Nc1ccccc1)CCCCC2	·	·	·	-13%	·	·	·	·	·	·	·
COc1ccc(C(=O)O/N=C(\N)c2ccccc2)cc1	-1%	?	-15	?	3	?	·	·	·	·	·
C=CCN(CC=C)CCOc1ccc(C)cc1[N+](=O)[O-]	20µM*	-5%	71*	16%	26*	-1%	?	2%	-1%	1%	-4%
CN(C)S(=O)(=O)c1cccc(-n2sc3ccccc3c2=O)c1	14µM*	-2%	40	4µM*	17	-11%	?	?	-5%	22µM*	-15%
O=C(O)c1ccc(Cl)c(S(=O)(=O)Nc2ccc3[nH]c(=O)[nH]c3c2)c1	?	8%	8	-5%	0	-13%	21%[38.3 µM]	-13%	18µM*	?	16µM*
CCc1ccccc1NC(=O)C(=O)NCCCN1CCOCC1	·	·	·	-4%	·	·	·	·	·	·	·
CCOC(=O)c1cc(NC(=O)COC)ccc1O	2%	3%	-21	·	1	·	·	·	·	·	·
CCOc1ccc(NC(=O)C(=O)NCC2CCCN2CC)cc1 (stereo not given)	-7%	0%	-4	-2%	1	-23%	·	·	·	·	·
COc1ccccc1CNC1CCCc2ccccc21 (stereo not given)	16µM*	-6%	-11	2%	0	-11%	?	0%	3%	4%	10%
Cc1ccc(C(=O)NC2(C(F)(F)F)N=C(c3ccccc3)N(C3CCCCC3)C2=O)cc1 (stereo not given)	·	·	·	2%	·	·	·	·	·	·	·
CCOc1ccc(CN(C)CC(=O)Nc2cccc(S(=O)(=O)N(C)c3ccccc3)c2)cc1	20µM*	-17%	-9	4%	1	2%	?	6%	4%	17%	-1%
COC(=O)c1cccnc1NC(=S)NNC(=O)c1ccncc1	7.1µM*	2%	-20	·	-4	1%[3.69 µM]	65%	20%	-7%	8%	-20%

Assay outcomes as filed in PubChem BioAssay.
